Laboratory results as given in PubChem BioAssay (NCATS).
Values without a mark were called inactive. Entries that show only a call come without a potency. Activity calls are given as the source filed them. Calls come from the whole dose curve; as a rule, active = well fitted activation curve with a large enough effect; inconclusive = small, poorly fitted or top-dose-only effect; inactive = no such curve, though single readings can be large or run the other way.

molecular target: Cytochrome P450 3A4 (Homo sapiens) (UniProt P08684); experiment: qHTS Assay for Activators of Cytochrome P450 3A4 (AID 885); conditions: recombinant CYP3A4, Luciferin-PPXE luminescence, 60 min; series mostly up to 57.1 µM; note: nearly all actives have a fitted effect of over 65% in size
Description: NIH Molecular Libraries Screening Centers Network [MLSCN]
NIH Chemical Genomics Center [NCGC]
The P450 gene superfamily is involved in the metabolism and clearance of xenobiotics. This assay used human CYP3A4 to measure the dealkylation of luciferin-6' phenylpiperazinylyl (Luciferin-PPXE; […]) to luciferin. The luciferin is then measured by luminescence after the addition of a luciferase detection reagent. Luciferin-PPXE concentration in the assay was equal to its KM for CYP3A4. Inhibitors and some substrates limit the production of luciferin, and decrease measured luminescence; activators increase the production of luciferin and luminescence.
NCGC Assay Protocol Summary:
Two uL of enzyme and substrate mix (final concentrations: 20nM CYP3A4, 25uM Luciferin-PPXE, 200mM KPO4) were dispensed into a white, solid bottom 1536-well microtiter plate. 23nL of compound was transferred by a pin tool. The plate was incubated at RT for 10 min. Two uL of an NADPH regeneration solution (Promega supplied reagent) was dispensed and the reaction was allowed to continue for 60 min at RT. Then the reaction was stopped by reconstituted luciferin detection buffer. After another 20 min of incubation the plate was read on the ViewLux (Perkin Elmer) at 60 sec exposure and 2x2 binning. This protocol was carried out with Promega-Glo reagents and further information can be found at http://www.promega.com/tbs/tb325/tb325.pdf. Data were normalized to the to AC100 inhibition (57 uM ketoconazole).
Keywords: P450, CYP2D6, Luciferase, MLSMR, MLSCN, NIH Roadmap, qHTS, NCGC
Potency is the fitted concentration of half-maximal effect.

Cytochrome P450 3A4 (Homo sapiens), sequence (P08684 whole entry, looked up): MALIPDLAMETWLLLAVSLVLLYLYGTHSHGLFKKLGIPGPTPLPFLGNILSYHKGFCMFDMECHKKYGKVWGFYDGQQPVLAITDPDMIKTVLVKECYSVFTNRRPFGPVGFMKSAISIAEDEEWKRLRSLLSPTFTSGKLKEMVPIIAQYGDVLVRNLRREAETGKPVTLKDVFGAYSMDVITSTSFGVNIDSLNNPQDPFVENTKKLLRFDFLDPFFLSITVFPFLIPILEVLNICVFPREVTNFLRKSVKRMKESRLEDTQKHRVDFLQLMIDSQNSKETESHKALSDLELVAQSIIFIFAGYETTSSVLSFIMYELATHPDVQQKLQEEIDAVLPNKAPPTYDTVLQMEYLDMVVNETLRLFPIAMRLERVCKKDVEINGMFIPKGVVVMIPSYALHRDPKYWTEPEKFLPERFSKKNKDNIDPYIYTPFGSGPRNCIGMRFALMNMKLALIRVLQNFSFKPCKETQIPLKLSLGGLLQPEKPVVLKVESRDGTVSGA

| Compound | Potency | activity change, positive = activation |
| --- | --- | --- |
| COC(=O)C1CC1C(NC(=O)[C@H]1CCCCN1)c1ccccc1 (stereo not given in full) | inactive |  |
| C/C(=C\C1CCCCC1)C(NC(=O)c1ccc(C(F)(F)F)cc1)c1ccc(-c2ccccc2)cc1 (stereo not given) | inactive |  |
| CCCC/C=C/C(NC(=O)C(C)(C)C)c1ccccc1 (stereo not given) | inactive |  |
| CCC/C=C(\CCC)C(NS(=O)(=O)c1ccc(C(F)(F)F)cc1)c1ccc(-c2ccccc2)cc1 (stereo not given) | inactive |  |
| CC(C)c1cccc2nc3c(c(C(C)(C)C)c12)Cn1c-3cccc1=O | inactive |  |
| COC(=O)[C@H]1C[C@@H]1[C@H](NC(=O)c1cccnc1)c1ccccc1 | inactive |  |
| C[C@@H](C(=O)NCc1cccc2ccccc12)[C@H]1C[C@]1(C)[C@H](NC(=O)OCc1ccccc1)c1ccccc1 | inactive |  |
| COC(=O)[C@@]1(Cc2ccc(F)cc2)[C@H]2c3cc(C(=O)N4CCCC4)n(CCc4c[nH]c5ccccc45)c3C[C@H]2CN1C(=O)c1ccccc1 | inactive |  |
| CNc1ccc(O)cc1 | inactive |  |
| C=CCN1CCc2c(cc(O)c(O)c2Br)[C@H](c2ccccc2)C1 | 20 µM (active) |  |
| CCCCCC1=C2CNC(Cc3ccccc3)(C(=O)OC)C=C2C(C)C1=O (stereo not given) | inactive |  |
| COCCNc1nc(-c2ccc(N(C)C)cc2)nc2ccccc12 | inactive |  |
| CCCC[C@@H]1C[C@H]1C(NC(=O)c1cccnc1)c1ccc(Cl)cc1 (stereo not given in full) | inactive |  |
| CCCC/C=C/C(NC(=O)c1ccccc1)c1ccccc1 (stereo not given) | inactive |  |
| CC1=C(C(=O)OCc2ccccc2)C(c2ccc(Cl)cc2)NC(=O)N1CCCCCC(=O)O (stereo not given) | inactive |  |
| C[C@@H](C(=O)NCCF)[C@H]1C[C@]1(C)[C@H](NC(=O)OCc1ccccc1)c1ccccc1 | inactive |  |
| CC[C@]1(O)C[C@H]2CN(CCc3c([nH]c4ccccc34)[C@](C(=O)OC)(c3cc4c(cc3OC)N(C=O)[C@H]3[C@@](O)(C(=O)OC)[C@H](OC(C)=O)[C@@]5(CC)C=CCN6CC[C@]43[C@H]65)C2)C1 | inactive |  |
| C[C@@H](C(=O)NCc1ccccn1)[C@H]1C[C@]1(C)[C@H](NC(=O)OCc1ccccc1)c1ccccc1 | inactive |  |
| C[C@@H](C(=O)NCc1ccc(S(C)(=O)=O)cc1)[C@@H]1C[C@@]1(C)[C@@H](NC(=O)OCc1ccccc1)c1ccccc1 | inactive |  |
| CCCCC[C@H](O)c1cccc(OCc2ccc3ccccc3n2)c1 | inactive |  |

| Compound | Potency | activity change, positive = activation |
| --- | --- | --- |
| CCC[C@@H]1C[C@@]1(CCC)C(NC(=O)c1ccco1)c1ccc(Cl)cc1 (stereo not given in full) | inactive |  |
| COc1cc(O)c2c(=O)cc(-c3ccccc3)oc2c1 | inactive |  |
| CCC/C=C(\CCC)C(NC(=O)c1ccc(C(F)(F)F)cc1)c1ccccc1 (stereo not given) | inactive |  |
| COC(=O)[C@@]1(Cc2ccccc2)[C@H]2c3cc(C(=O)N4CCCC4)n(Cc4ccsc4Br)c3C[C@H]2CN1C(=O)c1ccccc1 | inactive |  |
| C[C@@H](C(=O)Nc1ccc2ccccc2c1)[C@@H]1C[C@@]1(C)[C@@H](NC(=O)Oc1ccc(F)cc1)c1ccccc1 | inactive |  |
| Cc1cc(C(=O)N[C@@H](c2ccccc2)[C@]2(C)C[C@H]2[C@@H](C)C(=O)Nc2ccc3ccccc3c2)n(C)n1 | inactive |  |
| COC(=O)[C@@H]1C[C@H]1[C@@H](NC(=O)Oc1ccc(F)cc1)c1ccccc1 | inactive |  |
| C[C@@H](C(=O)Nc1ccc2ccccc2c1)[C@H]1C[C@]1(C)[C@H](NP(=O)(c1ccccc1)c1ccccc1)c1ccccc1 | inactive |  |
| CCCC[C@@H]1C[C@H]1C(NC(=O)c1cccs1)c1ccc(C(F)(F)F)cc1 (stereo not given in full) | inactive |  |
| COCC1C2CC[C@H]3C(OCc4ccc(OC)cc4)OC[C@]4(C)[C@H]3C2=C(CN4C(=O)OC(C)(C)C)[C@H](C)C1COC (stereo not given in full) | inactive |  |
| O=c1c(O)c(-c2ccc(O)cc2)oc2ccc(O)cc12 | inactive |  |
| COc1cc2oc(-c3ccccc3)cc(=O)c2cc1OC | inactive |  |
| COC(=O)[C@@]1(Cc2ccc(F)cc2)[C@@H]2C(=CC(=O)[C@H]2CC(=O)C(=O)N(C)C)CN1C(=O)c1ccccc1 | inactive |  |
| CCC[C@@H]1C[C@@]1(CCC)C(NS(=O)(=O)c1cccc2cccnc12)c1ccc(Cl)cc1 (stereo not given in full) | inactive |  |
| CC[C@H](c1ccccc1)c1cc(C(C)(C)C)cc(C(C)(C)C)c1O |  | -33% [at 11.4 µM] |
| O=c1cc(-c2cccc(O)c2O)oc2ccccc12 | inactive |  |
| C[C@@H](C(=O)NCc1ccccn1)[C@@H]1C[C@@]1(C)[C@@H](NC(=O)OCc1ccccc1)c1ccccc1 | inactive |  |
| CCc1c2c(nc3c(C(C)C)cccc13)-c1cccc(=O)n1C2 | inactive |  |
| CC1(C)C(=O)C(c2ccccc2)=C2CN3C(=O)N(CCc4ccccc4)C(=O)C3(Cc3ccccc3)C=C21 (stereo not given) | inactive |  |
| COc1ccc(S(=O)(=O)N2c3ccc(Cl)cc3[C@](O)(c3ccccc3Cl)[C@@H]2C(=O)N2CCC[C@H]2C(N)=O)cc1OC | inactive |  |
